# ± gives the standard deviation.
# Test system: MILI (PIWIL2) piRISC loaded with L1MC piRNA (26 nt)
# Test: pre-steady-state target cleavage rate (min^-1); guide: L1MC piRNA 5'p-UAACUAAAUACUAUGCAAGCUGUAGG; MIWI and MILI are mouse PIWI proteins and EfPiwi is from a freshwater sponge; tags in brackets are library labels; higher = faster piRNA-guided slicing of the target
# How it was run: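 The method was Cleave-'n-Seq, in which uncleaved targets from a transcribed, DNA-blocked target RNA library were sequenced after exposure to active affinity-purified piRISC carrying one synthetic guide, with or without GTSF1 partner protein. Reactions contained 0.1 nM library, 1 nM piRISC and, where present, 500 nM GTSF1 in HEPES–potassium acetate buffer at 33 °C for 0–8 or 0–960 min. Reads were normalised to depth and to weakly complementary targets, three trials were pooled, and k3 was capped at 0.0001 min^-1. The pre-steady-state cleavage rate came from a burst-and-steady-state fit.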
# [1] = auxiliary factor: 500 nM mouse GTSF1
# [2] = auxiliary factor: none (no GTSF1)
Sequence,pre-steady-state target cleavage rate [1],pre-steady-state target cleavage rate [2]
UCCUGGAUGUCGAUGGCAUAGUAUUUAGUUA,0.0677 ± 0.014,0.00792 ± 0.003
UCCUGGAUGUGGAUGCAUAGUAUUUAGUAA,0.0714 ± 0.012,0.00471 ± 0.003
UCCUGGUACAGCUUCCAUUGUAUUUAGUUA,0.113 ± 0.039,0.00415 ± 0.0035
UCCUGGAUGUGGUUGCAUAGUAUUAAGUUA,0.171 ± 0.048,0.00678 ± 0.0029
UCCUGGUACAGCUUGCAUACUAAUUAGUUA,0.0462 ± 0.019,0.00356 ± 0.0031
UCCUGGAUGUGCUUGCAAAGUAUUUACUUA,0.0114 ± 0.0052,0.00362 ± 0.0028
UCCUGGAUGUGCUUGCUUAGUAUUUAGUAA,0.0779 ± 0.014,0.00576 ± 0.0018
UCCUGGUACAGCUUCGUUAGUAUUUAGUAA,0.165 ± 0.04,0.00388 ± 0.0027
UCCUGGAUGUCCUUGCAUAGUAUAAAGUUA,0.0673 ± 0.015,0.00312 ± 0.0028
UCCUGGAUGUGCUUGCAGAGUAUUUAGUUA,0.0463 ± 0.009,0.00711 ± 0.0023
UCCUGGAUCAGCUUGCAUAGUAUUGUAGUUA,0.176 ± 0.018,0.00992 ± 0.0032
UCCUGGAAGAGGUUGCAUAGUAUUUAGUUA,0.233 ± 0.012,0.0116 ± 0.0031
UCCUGGAUGUCGAUCGCAUAGUAUUUAGUUA,0.0384 ± 0.0094,0.00367 ± 0.0026
UCCUGGUACAGCUUGCAUAGGUAUUUAGUUA,0.0078 ± 0.0065,0.00574 ± 0.0037
UCCUGGAUCAGCUUGCAAAGUAUAUAGUUA,0.104 ± 0.012,0.00771 ± 0.0027
UCCUGGUACUGCUUGCAUACUAUUUAGUUA,0.0502 ± 0.015,0.00418 ± 0.0039
UCCUGGUACAGCUAGCAUAGUAAUUAGUUA,0.236 ± 0.041,0.00483 ± 0.0027
UCCUGGUACAGCUUGCUAAGUAUUUAGUUA,0.123 ± 0.015,0.00432 ± 0.0026
UCCUGGAUGUCGAUGCAUAGUAUUUGAGUUA,0.125 ± 0.027,0.00324 ± 0.0024
UCCUGGAUCAGGUUGCAUAGUUUUUAGUUA,0.023 ± 0.0088,0.00644 ± 0.0022

Sequence,pre-steady-state target cleavage rate [1],pre-steady-state target cleavage rate [2]
UCCUGGUACAGCUUGCAAUCUAUUUAGUUA,0.0377 ± 0.013,0.00455 ± 0.0036
UCCUGGAUGUCGUUGCAUAGUAAUUUGUUA,0.00776 ± 0.005,0.00315 ± 0.0027
UCCUGGAUGUGCUAGCAUAGUAAUUAGUUA,0.0614 ± 0.011,0.00598 ± 0.0021
UCCUGGAUGUCCUUGAUAGUAUUUAGUUA,0.00551 ± 0.0039,0.00337 ± 0.0019
UCCUGGUACACCUUGCAUUGUAUUUAGUUA,0.15 ± 0.041,0.00903 ± 0.0041
UCCUGGAUCAGCUUGGAUAGUAUUAAGUUA,0.162 ± 0.027,0.00386 ± 0.0022
UCCUGGAUGAGCUUGCAUAGUAUAAUGUUA,0.229 ± 0.061,0.00329 ± 0.0028
UCCUGCUACAGCAAGCAUAGUAUUUAGUAA,0.281 ± 0.026,0.00383 ± 0.0032
UCCUGGAACAGCUUCGAUAGUAUUUAGUAA,0.167 ± 0.019,0.00446 ± 0.0025
UCCUGGAUGUCGAAGCAUGGUAUUUAGUUA,0.0111 ± 0.0048,0.00436 ± 0.0021
UCCUGGAUCAGCUUGCUAUGUAUUUAGUUA,0.0176 ± 0.0068,0.00553 ± 0.0022
UCCUGGUACAGCUUGCUAGUAUUUAGUUA,0.0128 ± 0.0057,0.00634 ± 0.002
UCCUCCUACAGCUUGCUUAGUAUUUAGUAA,0.203 ± 0.017,0.0037 ± 0.0021
UCCUCCUACUCCUUGCAUAGUAUUUAGUUA,0.261 ± 0.021,0.0087 ± 0.0018
UCCUGGAUGAGCUUGCUUAGUAUAUAGUUA,0.103 ± 0.02,0.00937 ± 0.0029
UCCUGGAUCAGCAAGCAUAGUAUUUAGUUA,0.231 ± 0.021,0.00449 ± 0.0021
UCCUGGAUGUCCUUGCAUAGAUAUUUAGUUA,0.00754 ± 0.004,0.00426 ± 0.0023
UCCUGGAUGAGCUUGCAAUGUAUUUAGUAA,0.0194 ± 0.0045,0.00717 ± 0.0024
UCCUGGUACAGCUUGCAUUGUUUUUAGUUA,0.0201 ± 0.0095,0.00647 ± 0.0034
UCCUGGAUCAGCUUGCAUAGUUAUUAGUUA,0.0248 ± 0.01,0.00466 ± 0.0024

Sequence,pre-steady-state target cleavage rate [1],pre-steady-state target cleavage rate [2]
UCCUGGAUGUCGUUGCAAAGUAUUUAGUAA,0.0183 ± 0.0061,0.00357 ± 0.0021
UCCUGGAUGAGCUUGGAUAGUAUUUAGUAA,0.178 ± 0.027,0.00491 ± 0.0023
UCCUGGAACAGCUUGCAUUGUAUAUAGUUA,0.149 ± 0.017,0.00496 ± 0.0025
UCCUGCUACAGCUAGCAUAGUUUUUAGUUA,0.0836 ± 0.014,0.00345 ± 0.0024
UCCUGGAUGUGCAUGCAAAGUAUUUAGUUA,0.0175 ± 0.0048,0.00933 ± 0.0024
UCCUGGUACAGCAAGCAUAGUAUUUAGUAA,0.239 ± 0.029,0.00526 ± 0.0023
UCCUGGUACAGUCUUGCAUAGUAUUUAGUUA,0.254 ± 0.033,0.0122 ± 0.0047
UCCUCCUACAGCUUGCUAUGUAUUUAGUUA,0.0502 ± 0.011,0.00506 ± 0.0018
UCCUGGAUGUCCUUGCAUAGAUUUUAGUUA,0.0121 ± 0.0046,0.00402 ± 0.0018
UCCUGCUACUGGUUGCAUAGUAUUUAGUUA,0.251 ± 0.018,0.0113 ± 0.0029
UCCUGGUACACCUUGCAUAGUUUUUAGUUA,0.0288 ± 0.011,0.00381 ± 0.0034
UCCUGCUACAGCUUGCAAAGAAUUUAGUUA,0.0168 ± 0.0052,0.00324 ± 0.0017
UCCUGGAUGUCCUUGCAAAGUAUAUAGUUA,0.0544 ± 0.014,0.00539 ± 0.002
UCCUGGAUGUCGUUGCAUAGUAUUUAGUAUA,0.127 ± 0.03,0.00811 ± 0.0035
UCCUGGAUGUGCUUGCAUAGUAUUUAUGUUA,0.109 ± 0.021,0.0053 ± 0.0027
UCCUGGAUGAGGUUGCAUAGUAUAUAGUUA,0.163 ± 0.04,0.00623 ± 0.0021
UCCUGGAUGUGCAUGCAUUGUAUUUAGUUA,0.0212 ± 0.0051,0.00604 ± 0.0024
UCCUGGAUGUCCUUGCAUAGUAUUCUAGUUA,0.1 ± 0.022,0.00384 ± 0.0034
UCCUGGAUGUGCUUGCAUUGUAAUUAGUUA,0.0229 ± 0.0072,0.00338 ± 0.0033
UCCUGGAUGAGCAUGCAUAGUAAUUAGUUA,0.156 ± 0.021,0.00824 ± 0.0028

# — the supplement of paper PMC10338343
